Laboratory results: PubChem BioAssay AID651819 (National Center for Advancing Translational Sciences (NCATS), 2012)
Among all 360,000 compounds or so, about 1,100 (0.31%) were called active. For the sample, actives were picked, then their nearest neighbours and some compounds at random. Unmarked numbers belong to inactive results. Cut-off read from the data, not from the text of the source: active = activity change below about -30%; inactive = the rest.

Test system: cytosolic chaperonin (CCT/TRiC complex)
Assay: High-Throughput Screening for Modulators of Cytosolic Chaperonin Activity
Details: purified chaperonin ATPase assay, HTRF ADP detection, 30 min; active compounds read low
Source text: The eukaryotic chaperonin named TRiC (for TCP-1 ring complex), also called CCT (for chaperonin containing TCP1), is an essential and conserved chaperone required for the folding and activation of 10-15% of the proteins encoded by the human genome. […] Despite its central role in cellular folding, little is known about TRiC mechanism and mode of substrate binding. Currently, no specific TRiC inhibitors are available. Given the early promise of other chaperone-directed inhibitors as cancer therapeutics (e.g. HSP90 inhibitors), inhibitors of TRiC activity may also selectively target transformed cells and have potential use as therapeutics for cancer.
To this end, a miniaturized assay was developed to screen against the Molecular Libraries Small Molecule Repository (MLSMR).
NIH Chemical Genomics Center [NCGC]
NIH Molecular Libraries Probe Centers Network [MLPCN]
Assay Submitter (PI): Judith Frydman, Stanford University
1.5 uL/well TRiC enzyme suspended in buffer (30 mM TRIS pH7.4, 100 mM KCl, 5 mM MgCl2, 1 mM DTT) was added with BioRAPTR FRD dispenser at 40 nM or 20 nM (based on the enzymatic activity of used batches) final concentration to a white solid bottom medium binding 1536-well plate (Greiner Bio-One, Monroe, NC), and quickly spanned down. 23 nl/well of compound solutions in DMSO were added with a pintool transfer (Kalypsis, San Diego, CA) at a single 76 uM final concentration. Next, 1.5 µl/well ATP was dispensed with BioraptR at 10 uM final concentration after which the plates were incubated at 37 deg C for 30 min. HTRF(R) Transcreener(R) ADP (Cisbio US, Bedford, MA) detection reagents were prepared accordingly to the protocol and dispensed into the plate (1.5 uL/well each), incubated for 30 min at ambient temperature. Then, the plates were read using Envision reader with excitation at 330nm and emission at 615nm (Eu(3)-Cryptate donor signal) and 665nm (d2 acceptor signal). The ratio of […] was calculated for each well.
% is set by controls: 0 for no effect and ±100 for the full control effect.

Q: Which activity change does the source give for `O=C(O)c1ccccc1-c1ccccc1C(=O)NCc1cccnc1` here?
A: -1.06%

Q: `CCOC(=O)C1CCN(C(=O)COc2cc(C)c(Br)c(C)c2)CC1` was tested. Which activity change did it give?
A: -2.02%

Q: `Cc1cccc(-n2c(SCC(=O)Nc3cccc(S(=O)(=O)NC4=NCCCCC4)c3)nc3ccccc3c2=O)c1C` was tested. Which activity change did it give?
A: -6.85%

Q: With `CCCc1ccc(OCC(O)CN2CCN(C(=O)OCC)CC2)cc1` (stereo unspecified) as the compound, how does the activity change read?
A: 0.305%

Q: Which activity change does the source give for `O=C(CSCc1c(Cl)cccc1Cl)NN1C(=O)c2ccccc2C1=O` here?
A: -44% (active)

Q: For `COc1ccc(N)c(C)c1`, which activity change is on record?
A: -0.166%

Q: For `COc1cc(C=O)ccc1Oc1nnnn1-c1ccccc1`, which activity change is on record?
A: 0.228%

Q: With `O=C(NCc1ccccc1)C(=O)NCC1OCCN1S(=O)(=O)c1ccc(Br)cc1` (stereo unspecified) as the compound, how does the activity change read?
A: -1.3%

Q: For `Brc1ccc(-c2csc(N/N=C/c3ccc4c(c3)OCO4)n2)cc1`, which activity change is on record?
A: -49.7% (active)

Q: For `CN(C(=O)c1cccc(OC2CCN(S(=O)(=O)N(C)C)CC2)c1)C1CCOC1` (stereo unspecified), which activity change is on record?
A: -4.71%

Q: With `Cc1ccc(S(=O)(=O)/N=C(/NC(=S)Nc2c(C)n(C)n(-c3ccccc3)c2=O)c2ccccc2)cc1` as the compound, how does the activity change read?
A: -1.68%

Q: For `O=C(NCc1ccco1)C1CCCN(S(=O)(=O)c2cccc3nonc23)C1` (stereo unspecified), which activity change is on record?
A: -0.959%

Q: `CC(=O)c1ccc(NC(=O)CCc2nnc3ccc(NCc4ccco4)nn23)cc1` was tested. Which activity change did it give?
A: -1.16%

Q: How did the activity change turn out when `CCc1ccc(S(=O)(=O)NCC(O)COc2ccc(OC)cc2)cc1` (stereo unspecified) was run?
A: 2.49%

Q: How did the activity change turn out when `O=C(CSC1=NS(=O)(=O)c2cc(F)ccc2N1)Nc1ccccc1F` was run?
A: 0.641%

Q: With `CCCN(C(=O)COC(=O)CNS(=O)(=O)c1ccc(NC(C)=O)cc1)C1CCS(=O)(=O)C1` (stereo unspecified) as the compound, how does the activity change read?
A: -0.677%

Q: With `CCOC(=O)c1ccccc1NC(=O)c1c(N)n(C)c(=O)[nH]c1=O` as the compound, how does the activity change read?
A: 2.1%

Q: For `O=C(CSCc1c(F)cccc1Cl)NCC1CCCO1` (stereo unspecified), which activity change is on record?
A: -0.136%

Q: Which activity change does the source give for `O=C(NCCCN1CCOCC1)c1cc(-c2ccccc2F)no1` here?
A: 1.6%

Q: For `CS(=O)(=O)N(Cc1nc2sc3c(c2c(=O)[nH]1)CCCC3)C1CCCCC1`, which activity change is on record?
A: -3.6%

Q: Which activity change does the source give for `CSCCC(NC(=O)C1CCC(C)CC1)C(=O)NCc1ccco1` (stereo unspecified) here?
A: -5.62%

Q: Which activity change does the source give for `O=C(NCc1cccnc1)c1cnc2ccccc2n1` here?
A: -37.4% (active)

Q: For `COc1ccc(Nc2cc(Sc3ccc(OC)cc3)ncn2)cc1`, which activity change is on record?
A: -0.999%

Q: For `O=C(Cc1ccccn1)c1ccc(O)cc1O`, which activity change is on record?
A: -0.381%

Q: `CC(C)NC(=O)CCCn1c(=S)[nH]c2cc3c(cc2c1=O)OCO3` was tested. Which activity change did it give?
A: -1.56%

Q: How did the activity change turn out when `Cc1ccc(-c2nc(CS(=O)(=O)CC(=O)NCc3ccc4c(c3)OCO4)c(C)o2)cc1` was run?
A: -39.8% (active)

Q: `COc1ccc(/C=C/C(=O)OCC(=O)NCc2cccs2)cc1OC` was tested. Which activity change did it give?
A: -2.94%

Q: For `Cc1ccccc1CNC(=O)CCC(=O)N1Cc2ccccc2Oc2ncccc21`, which activity change is on record?
A: -84.3% (active)

Q: Which activity change does the source give for `COc1ccc(C2=NOC3(CC(=O)N(c4ccc(Cl)cc4)C3=O)C2)c(OC)c1` (stereo unspecified) here?
A: 1.68%

Q: How did the activity change turn out when `O=C(NCc1ccncc1)C(=O)NCC1OCCN1S(=O)(=O)c1ccc(Br)cc1` (stereo unspecified) was run?
A: -45.4% (active)

Q: How did the activity change turn out when `CC(C)c1cccc(-c2csc(C(O)c3ccccc3)n2)c1` (stereo unspecified) was run?
A: -0.363%

Q: How did the activity change turn out when `COC(=O)c1sccc1N/N=C(\C)c1ccc(F)c(Cl)c1` was run?
A: 0.343%

Q: How did the activity change turn out when `CCOc1cccc(NC(=O)Cn2nc(-c3ccc4c(c3)OCCO4)ccc2=O)c1` was run?
A: 2.22%

Q: How did the activity change turn out when `O=C(CSCc1ccccc1Cl)NNC(=O)c1ccccc1` was run?
A: -0.322%

Q: How did the activity change turn out when `COc1cccc(C(=O)NCCS(=O)(=O)NCC2CCCO2)c1` (stereo unspecified) was run?
A: -0.161%

Q: `Nc1nc(Nc2ccccc2F)nc(NC2CCCCC2)c1[N+](=O)[O-]` was tested. Which activity change did it give?
A: -0.808%

Q: For `O=C(NCCC1CCCCN1S(=O)(=O)c1ccc(Cl)cc1)C(=O)NCc1ccco1` (stereo unspecified), which activity change is on record?
A: 2.22%

Q: For `CCCSc1nsc(N)n1`, which activity change is on record?
A: -1.36%

Q: For `Cn1c(=O)c(=O)n(C)c2cc(S(=O)(=O)NCCc3ccccc3)ccc21`, which activity change is on record?
A: -5.22%

Q: Which activity change does the source give for `O=C(CCCCCn1c(=S)[nH]c2cc3c(cc2c1=O)OCO3)N1CCN(c2ccc(F)cc2)CC1` here?
A: -31.7% (active)

Q: For `Cc1n[nH]c(=O)n1-c1ccc(C(C)C)cc1`, which activity change is on record?
A: 0.471%

Q: Which activity change does the source give for `COc1cc(NC(=O)c2ccc(-c3csc(C)n3)cc2)c(OC)cc1Cl` here?
A: -4.58%

Q: `OC(c1ccccc1)c1nc(-c2cnc3ccccc3c2)cs1` (stereo unspecified) was tested. Which activity change did it give?
A: -40.1% (active)

Q: For `O=C(CS(=O)(=O)c1ccccc1)Nc1ccc(S(=O)(=O)Nc2ccccn2)cc1`, which activity change is on record?
A: 0.548%

Q: For `CC(=O)c1c(C)n(-c2ccc(C)cc2)c2ccc(O)cc12`, which activity change is on record?
A: -47.3% (active)

Q: For `CCc1ccccc1NC(=O)Cc1cn(C)c2ccccc12`, which activity change is on record?
A: -2.82%

Q: Which activity change does the source give for `COCc1ccc(C(=O)NC2CC(C)(C)Cc3c2cnn3-c2ccc(C)cc2)o1` (stereo unspecified) here?
A: -1.13%

Q: Which activity change does the source give for `Cc1ccc2c(c1)c1ncnc(N3CCc4ccccc4C3)c1n2C` here?
A: 1.95%

Q: With `O=S1(=O)CC(N2CCN(c3ccccn3)CC2)CN1Cc1ccc(F)cc1` (stereo unspecified) as the compound, how does the activity change read?
A: -0.743%

Q: How did the activity change turn out when `COc1ccc(CCNC(=O)CCc2ccccc2O)cc1OC` was run?
A: -0.891%

Q: Which activity change does the source give for `COC(=O)C[C@H]1C[C@@H]2c3cc(N(C)C)ccc3O[C@@H]2[C@H](CO)O1` here?
A: -1.3%

Q: With `COc1ccc(C2N=C(N)N=C(N)N2c2ccccc2)cc1OC` (stereo unspecified) as the compound, how does the activity change read?
A: -35.3% (active)

Q: `O=C(Nc1cccc(Cl)c1Cl)c1ccccc1NC(=O)C1CC=CCC1C(=O)O` (stereo unspecified) was tested. Which activity change did it give?
A: 1.29%

Q: Which activity change does the source give for `C=CCOc1ccc(/C=N/NC(=O)C(C)Sc2ccccn2)cc1OCC` (stereo unspecified) here?
A: -2.2%

Q: With `Cc1noc(C)c1S(=O)(=O)N1CCCC(C(=O)Nc2nccs2)C1` (stereo unspecified) as the compound, how does the activity change read?
A: -0.498%

Q: `Cc1n[nH]c(=O)n1-c1ccc(Oc2ccccc2)cc1` was tested. Which activity change did it give?
A: -105% (active)

Q: For `CC12CN(Cc3ccccc3)CC(C)(CN(Cc3ccccc3)C1)C2=NO`, which activity change is on record?
A: 1.91%

Q: How did the activity change turn out when `CC(C)C(NC(=O)C1CCC(C(C)(C)C)CC1)C(=O)NCCCN1CCCCC1` (stereo unspecified) was run?
A: 0.128%

Q: Which activity change does the source give for `C/C(Cc1ccccc1)=N\NC(=O)CNC(=O)c1ccccc1Cl` here?
A: 0.921%

Q: How did the activity change turn out when `CN1CCN(c2ccncc2S(=O)(=O)N2CCCC2)CC1` was run?
A: -0.238%

Q: `COC(=O)c1ccc(SCc2ccccc2)nc1` was tested. Which activity change did it give?
A: -0.717%
